Here are results for eleven compounds from ChEMBL document CHEMBL2218924, “A broad activity screen in support of a chemogenomic map for kinase signalling research and drug discovery” (Biochem J, 2013).

The target of experiment [1] is ALK tyrosine kinase receptor (Homo sapiens) (UniProt Q9UM73). The note with it: at 10 µM.
Experiment [2] has as its target T1, AMP-activated protein kinase (AMPK) alpha-1/beta-1/gamma-1 (Homo sapiens) (UniProt P54619+Q9Y478+Q13131). Conditions: at 10 µM.
The target of experiment [3] is T2, AMP-activated protein kinase, AMPK (Homo sapiens) (UniProt P54646+O43741+P54619+Q9UGJ0+Q9Y478+Q13131+Q9UGI9). Conditions: at 1 µM.
Experiment [4] addresses T2, AMP-activated protein kinase, AMPK (Homo sapiens). The note with it: at 10 µM.
Experiment [5] deals with T3, NUAK family SNF1-like kinase 1 (Homo sapiens) (UniProt O60285).
T3 sequence (whole entry): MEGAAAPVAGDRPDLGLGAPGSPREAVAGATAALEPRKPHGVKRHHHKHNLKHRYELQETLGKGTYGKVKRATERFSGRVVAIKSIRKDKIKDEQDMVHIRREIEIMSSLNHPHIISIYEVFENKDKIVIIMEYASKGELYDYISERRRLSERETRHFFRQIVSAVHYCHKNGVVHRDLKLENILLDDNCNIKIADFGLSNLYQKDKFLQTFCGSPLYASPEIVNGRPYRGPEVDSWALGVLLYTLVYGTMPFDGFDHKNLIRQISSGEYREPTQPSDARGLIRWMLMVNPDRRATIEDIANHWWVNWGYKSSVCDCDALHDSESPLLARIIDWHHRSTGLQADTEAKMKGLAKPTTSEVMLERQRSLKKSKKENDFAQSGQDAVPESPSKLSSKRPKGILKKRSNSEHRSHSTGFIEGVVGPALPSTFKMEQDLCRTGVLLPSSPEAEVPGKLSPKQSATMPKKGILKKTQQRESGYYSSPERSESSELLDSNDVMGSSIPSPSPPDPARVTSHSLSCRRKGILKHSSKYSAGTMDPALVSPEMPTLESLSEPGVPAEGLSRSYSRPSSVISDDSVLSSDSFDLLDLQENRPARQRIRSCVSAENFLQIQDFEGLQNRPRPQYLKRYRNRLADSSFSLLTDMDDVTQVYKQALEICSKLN
The note with it: at 1 µM.

The target of experiment [6] is T3, NUAK family SNF1-like kinase 1 (Homo sapiens). Conditions: at 10 µM.
Experiment [7] deals with T4, Mitogen-activated protein kinase kinase kinase 5 (Homo sapiens) (UniProt Q99683).
T4 sequence (whole entry): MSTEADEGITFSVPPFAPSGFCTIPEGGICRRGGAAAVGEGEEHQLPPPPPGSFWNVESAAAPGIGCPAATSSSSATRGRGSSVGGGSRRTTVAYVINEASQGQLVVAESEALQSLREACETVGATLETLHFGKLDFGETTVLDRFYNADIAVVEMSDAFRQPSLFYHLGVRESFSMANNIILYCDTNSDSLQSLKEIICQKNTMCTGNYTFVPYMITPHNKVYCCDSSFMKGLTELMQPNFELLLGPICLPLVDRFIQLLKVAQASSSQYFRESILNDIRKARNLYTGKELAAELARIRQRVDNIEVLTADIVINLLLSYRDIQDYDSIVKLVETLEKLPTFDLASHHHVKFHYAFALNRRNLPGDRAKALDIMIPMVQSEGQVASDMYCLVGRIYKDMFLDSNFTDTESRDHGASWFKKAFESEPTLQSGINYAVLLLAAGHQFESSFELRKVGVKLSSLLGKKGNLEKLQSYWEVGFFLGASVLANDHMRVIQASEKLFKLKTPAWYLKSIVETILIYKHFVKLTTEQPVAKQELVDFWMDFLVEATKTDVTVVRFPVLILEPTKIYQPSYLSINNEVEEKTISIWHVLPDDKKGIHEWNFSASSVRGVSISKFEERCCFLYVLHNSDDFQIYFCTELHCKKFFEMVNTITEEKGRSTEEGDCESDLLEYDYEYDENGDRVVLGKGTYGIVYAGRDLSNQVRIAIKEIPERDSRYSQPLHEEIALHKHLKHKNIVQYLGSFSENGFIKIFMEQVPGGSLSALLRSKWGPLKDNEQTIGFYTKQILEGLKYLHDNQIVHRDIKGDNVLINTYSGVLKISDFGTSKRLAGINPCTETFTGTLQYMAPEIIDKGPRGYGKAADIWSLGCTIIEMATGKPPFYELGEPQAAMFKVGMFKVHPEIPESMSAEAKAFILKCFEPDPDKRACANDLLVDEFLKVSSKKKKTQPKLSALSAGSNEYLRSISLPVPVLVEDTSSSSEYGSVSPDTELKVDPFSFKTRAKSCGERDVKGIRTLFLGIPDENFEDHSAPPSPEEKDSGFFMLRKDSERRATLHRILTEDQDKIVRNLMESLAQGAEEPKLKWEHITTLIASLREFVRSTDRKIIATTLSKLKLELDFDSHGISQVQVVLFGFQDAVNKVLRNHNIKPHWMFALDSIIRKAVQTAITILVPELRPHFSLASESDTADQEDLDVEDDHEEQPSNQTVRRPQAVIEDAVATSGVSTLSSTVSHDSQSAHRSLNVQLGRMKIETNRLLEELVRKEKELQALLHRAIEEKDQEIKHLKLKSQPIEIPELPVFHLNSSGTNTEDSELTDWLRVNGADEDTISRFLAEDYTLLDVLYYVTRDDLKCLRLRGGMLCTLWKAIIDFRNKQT
The note with it: at 1 µM.

Experiment [8] has as its target RAC-gamma serine/threonine-protein kinase (Homo sapiens) (UniProt Q9Y243). The note with it: at 1 µM.
Experiment [9] shares this target. The note with it: at 10 µM.
Experiment [10] has as its target T5, Activin receptor type-1B (Homo sapiens) (UniProt P36896).
T5 sequence (whole entry): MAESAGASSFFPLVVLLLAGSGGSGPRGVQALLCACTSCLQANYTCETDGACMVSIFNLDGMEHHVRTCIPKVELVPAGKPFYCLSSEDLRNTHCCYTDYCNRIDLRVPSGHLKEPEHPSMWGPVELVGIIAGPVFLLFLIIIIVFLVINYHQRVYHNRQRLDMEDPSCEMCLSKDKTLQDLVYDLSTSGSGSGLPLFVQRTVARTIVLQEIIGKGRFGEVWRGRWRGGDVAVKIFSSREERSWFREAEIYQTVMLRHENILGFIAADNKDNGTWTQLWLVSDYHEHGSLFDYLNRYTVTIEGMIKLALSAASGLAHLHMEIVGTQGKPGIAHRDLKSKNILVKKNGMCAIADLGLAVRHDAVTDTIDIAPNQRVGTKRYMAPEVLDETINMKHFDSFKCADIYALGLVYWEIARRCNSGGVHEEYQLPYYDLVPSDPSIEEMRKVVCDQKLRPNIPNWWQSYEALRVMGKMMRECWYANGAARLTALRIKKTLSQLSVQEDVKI
The note with it: at 1 µM.

For experiment [11], the target named is T5, Activin receptor type-1B (Homo sapiens). The note with it: at 10 µM.
In experiment [12] the target is T1, AMP-activated protein kinase (AMPK) alpha-1/beta-1/gamma-1 (Homo sapiens). The note with it: at 1 µM.
The target in experiment [13] is cAMP-dependent protein kinase catalytic subunit alpha (Homo sapiens) (UniProt P17612). The note with it: at 1 µM.
Experiment [14] shares this target. The note with it: at 10 µM.
For experiment [15], the target named is Platelet-derived growth factor receptor alpha (Homo sapiens) (UniProt P16234). Conditions: at 1 µM.
Platelet-derived growth factor receptor alpha (Homo sapiens), sequence (P16234 whole entry): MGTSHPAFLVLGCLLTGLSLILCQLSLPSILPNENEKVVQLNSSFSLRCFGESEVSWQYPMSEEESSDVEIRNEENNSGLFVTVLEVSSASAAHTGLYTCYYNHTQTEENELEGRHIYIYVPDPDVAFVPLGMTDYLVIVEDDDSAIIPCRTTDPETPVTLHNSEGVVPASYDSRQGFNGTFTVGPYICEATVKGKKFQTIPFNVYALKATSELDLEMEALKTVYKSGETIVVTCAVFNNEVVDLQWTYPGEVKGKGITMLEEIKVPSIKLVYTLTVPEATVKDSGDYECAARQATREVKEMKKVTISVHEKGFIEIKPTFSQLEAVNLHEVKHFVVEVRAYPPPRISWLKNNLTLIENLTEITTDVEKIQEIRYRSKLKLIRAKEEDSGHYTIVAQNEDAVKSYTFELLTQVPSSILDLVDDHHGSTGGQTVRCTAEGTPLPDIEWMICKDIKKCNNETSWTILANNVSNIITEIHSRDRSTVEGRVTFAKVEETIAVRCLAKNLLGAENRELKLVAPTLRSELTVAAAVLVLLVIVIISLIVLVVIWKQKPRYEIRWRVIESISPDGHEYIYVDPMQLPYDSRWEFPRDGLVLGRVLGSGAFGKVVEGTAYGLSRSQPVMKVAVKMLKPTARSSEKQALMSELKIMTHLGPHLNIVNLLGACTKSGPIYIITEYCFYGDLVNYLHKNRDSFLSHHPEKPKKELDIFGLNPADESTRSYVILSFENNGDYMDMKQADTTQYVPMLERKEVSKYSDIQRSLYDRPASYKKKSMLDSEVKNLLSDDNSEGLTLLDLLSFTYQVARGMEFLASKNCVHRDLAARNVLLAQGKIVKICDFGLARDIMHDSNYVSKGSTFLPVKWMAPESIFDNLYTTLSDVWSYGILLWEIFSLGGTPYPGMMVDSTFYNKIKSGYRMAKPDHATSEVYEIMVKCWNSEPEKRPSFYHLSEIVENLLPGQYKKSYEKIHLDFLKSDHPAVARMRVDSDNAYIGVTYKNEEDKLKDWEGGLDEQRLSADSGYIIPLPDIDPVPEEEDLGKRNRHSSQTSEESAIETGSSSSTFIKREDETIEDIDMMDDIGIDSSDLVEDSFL
Experiment [16] shares this target. Conditions: at 10 µM.
Experiment [17] addresses T6, 3-phosphoinositide-dependent protein kinase 1 (Homo sapiens) (UniProt O15530).
T6 sequence (whole entry): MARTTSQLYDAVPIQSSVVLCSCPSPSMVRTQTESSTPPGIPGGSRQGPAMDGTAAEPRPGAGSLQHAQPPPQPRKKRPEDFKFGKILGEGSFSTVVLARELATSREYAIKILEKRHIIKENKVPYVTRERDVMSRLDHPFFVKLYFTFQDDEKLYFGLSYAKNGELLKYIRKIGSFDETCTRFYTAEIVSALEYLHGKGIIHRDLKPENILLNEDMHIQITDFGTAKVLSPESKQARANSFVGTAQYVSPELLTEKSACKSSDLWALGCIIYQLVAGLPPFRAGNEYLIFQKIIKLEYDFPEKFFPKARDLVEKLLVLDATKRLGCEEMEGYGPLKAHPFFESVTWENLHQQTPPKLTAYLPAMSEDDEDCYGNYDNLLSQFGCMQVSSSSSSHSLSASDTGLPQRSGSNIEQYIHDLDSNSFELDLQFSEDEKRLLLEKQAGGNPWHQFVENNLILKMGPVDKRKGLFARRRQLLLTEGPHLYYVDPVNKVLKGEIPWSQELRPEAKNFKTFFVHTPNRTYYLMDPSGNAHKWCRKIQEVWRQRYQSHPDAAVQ
The note with it: at 10 µM.

The target in experiment [18] is Platelet-derived growth factor receptor beta (Homo sapiens) (UniProt P09619). The note with it: at 1 µM.
Platelet-derived growth factor receptor beta (Homo sapiens), sequence (P09619 whole entry): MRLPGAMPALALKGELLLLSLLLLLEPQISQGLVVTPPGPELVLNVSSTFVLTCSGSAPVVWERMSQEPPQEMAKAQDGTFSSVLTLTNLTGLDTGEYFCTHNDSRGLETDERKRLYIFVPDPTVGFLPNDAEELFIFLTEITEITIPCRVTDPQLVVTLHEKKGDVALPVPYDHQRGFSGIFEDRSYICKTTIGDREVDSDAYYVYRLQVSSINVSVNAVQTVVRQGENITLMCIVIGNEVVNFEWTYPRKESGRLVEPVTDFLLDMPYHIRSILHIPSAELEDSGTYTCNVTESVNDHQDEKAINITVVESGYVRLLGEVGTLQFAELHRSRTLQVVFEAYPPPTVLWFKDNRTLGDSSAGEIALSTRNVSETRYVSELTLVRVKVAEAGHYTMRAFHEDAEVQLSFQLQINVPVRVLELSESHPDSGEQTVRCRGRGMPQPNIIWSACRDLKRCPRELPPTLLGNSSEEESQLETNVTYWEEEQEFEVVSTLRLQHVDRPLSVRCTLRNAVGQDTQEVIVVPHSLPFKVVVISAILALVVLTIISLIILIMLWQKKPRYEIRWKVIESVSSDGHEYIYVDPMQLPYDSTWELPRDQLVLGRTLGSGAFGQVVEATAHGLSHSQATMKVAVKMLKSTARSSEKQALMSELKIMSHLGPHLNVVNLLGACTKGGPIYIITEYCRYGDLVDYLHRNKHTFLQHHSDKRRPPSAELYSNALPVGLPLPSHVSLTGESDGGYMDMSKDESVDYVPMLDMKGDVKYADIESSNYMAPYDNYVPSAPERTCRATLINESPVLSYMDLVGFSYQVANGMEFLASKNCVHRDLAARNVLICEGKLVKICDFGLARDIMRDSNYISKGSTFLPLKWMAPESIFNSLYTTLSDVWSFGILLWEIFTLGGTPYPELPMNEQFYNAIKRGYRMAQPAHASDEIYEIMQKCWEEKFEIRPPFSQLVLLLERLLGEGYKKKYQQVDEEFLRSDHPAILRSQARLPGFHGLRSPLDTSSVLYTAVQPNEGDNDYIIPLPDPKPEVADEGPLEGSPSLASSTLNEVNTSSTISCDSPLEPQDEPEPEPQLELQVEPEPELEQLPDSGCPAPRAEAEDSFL
Experiment [19] has the same target. Conditions: at 10 µM.
Experiment [20] has as its target T6, 3-phosphoinositide-dependent protein kinase 1 (Homo sapiens). Conditions: at 1 µM.

RAC-gamma serine/threonine-protein kinase (Homo sapiens), sequence (Q9Y243 whole entry): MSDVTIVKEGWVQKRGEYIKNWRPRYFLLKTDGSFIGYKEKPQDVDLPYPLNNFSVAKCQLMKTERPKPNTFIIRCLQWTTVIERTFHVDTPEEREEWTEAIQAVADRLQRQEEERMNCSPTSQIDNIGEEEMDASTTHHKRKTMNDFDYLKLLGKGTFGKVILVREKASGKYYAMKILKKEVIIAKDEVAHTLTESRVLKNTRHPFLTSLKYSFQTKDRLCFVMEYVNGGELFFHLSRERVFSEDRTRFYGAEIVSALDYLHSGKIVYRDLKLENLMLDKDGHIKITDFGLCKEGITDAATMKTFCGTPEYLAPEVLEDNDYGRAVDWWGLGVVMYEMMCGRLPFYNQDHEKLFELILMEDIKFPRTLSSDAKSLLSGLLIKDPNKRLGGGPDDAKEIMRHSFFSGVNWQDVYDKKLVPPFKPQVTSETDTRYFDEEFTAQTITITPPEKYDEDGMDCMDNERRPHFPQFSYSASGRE
ALK tyrosine kinase receptor (Homo sapiens), sequence (Q9UM73 19-1620 limits assumed): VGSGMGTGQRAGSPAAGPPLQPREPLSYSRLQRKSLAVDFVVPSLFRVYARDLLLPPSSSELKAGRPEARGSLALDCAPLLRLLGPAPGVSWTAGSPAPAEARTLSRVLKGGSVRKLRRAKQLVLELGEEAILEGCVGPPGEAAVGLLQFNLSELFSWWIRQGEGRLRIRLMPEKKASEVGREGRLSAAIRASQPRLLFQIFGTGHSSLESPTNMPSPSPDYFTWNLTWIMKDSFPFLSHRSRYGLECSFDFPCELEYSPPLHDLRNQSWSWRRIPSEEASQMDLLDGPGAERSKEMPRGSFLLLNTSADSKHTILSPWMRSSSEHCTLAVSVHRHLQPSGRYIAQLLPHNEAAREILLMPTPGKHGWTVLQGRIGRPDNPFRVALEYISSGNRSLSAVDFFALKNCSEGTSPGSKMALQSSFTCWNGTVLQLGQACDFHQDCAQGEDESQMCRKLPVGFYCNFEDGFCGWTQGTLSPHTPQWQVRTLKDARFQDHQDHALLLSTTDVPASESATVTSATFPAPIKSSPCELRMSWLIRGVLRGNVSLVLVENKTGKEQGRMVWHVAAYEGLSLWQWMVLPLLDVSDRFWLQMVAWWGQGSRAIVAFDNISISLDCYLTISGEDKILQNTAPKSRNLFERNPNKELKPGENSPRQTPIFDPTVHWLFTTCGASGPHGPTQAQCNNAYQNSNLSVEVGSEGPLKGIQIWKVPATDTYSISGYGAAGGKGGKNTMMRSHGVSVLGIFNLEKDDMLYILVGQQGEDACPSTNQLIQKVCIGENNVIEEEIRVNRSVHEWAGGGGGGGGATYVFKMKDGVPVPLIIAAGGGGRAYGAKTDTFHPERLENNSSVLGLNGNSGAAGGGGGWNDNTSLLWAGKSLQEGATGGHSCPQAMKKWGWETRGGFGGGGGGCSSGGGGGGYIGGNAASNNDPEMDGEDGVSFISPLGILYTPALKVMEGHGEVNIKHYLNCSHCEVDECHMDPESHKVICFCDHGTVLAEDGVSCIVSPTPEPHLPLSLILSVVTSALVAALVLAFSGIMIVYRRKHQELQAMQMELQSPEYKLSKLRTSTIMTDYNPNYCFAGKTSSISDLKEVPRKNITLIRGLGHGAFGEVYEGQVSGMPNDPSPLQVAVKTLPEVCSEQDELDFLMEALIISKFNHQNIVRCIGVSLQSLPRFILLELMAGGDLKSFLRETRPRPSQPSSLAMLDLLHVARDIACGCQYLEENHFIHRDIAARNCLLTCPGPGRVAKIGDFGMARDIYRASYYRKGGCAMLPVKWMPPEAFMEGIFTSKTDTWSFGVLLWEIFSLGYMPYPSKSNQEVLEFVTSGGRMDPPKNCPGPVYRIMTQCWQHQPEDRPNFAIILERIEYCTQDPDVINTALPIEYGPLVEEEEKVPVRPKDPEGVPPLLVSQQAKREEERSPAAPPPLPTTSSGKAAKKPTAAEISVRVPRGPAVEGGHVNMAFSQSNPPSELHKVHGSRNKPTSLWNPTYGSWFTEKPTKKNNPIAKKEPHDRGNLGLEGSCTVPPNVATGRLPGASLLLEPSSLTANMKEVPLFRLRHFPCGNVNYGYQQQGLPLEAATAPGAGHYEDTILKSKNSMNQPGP

Take `N#C/C(=C1/Nc2ccccc2S1)c1ccnc(NCCc2cccnc2)n1`: the residual activity worked out at 18% in [1]; 70% in [2]; 99% in experiment [3]; 67% in experiment [4]; 97% in experiment [5]; 82% in experiment [6]. Also, the results for the residual activity in experiment [7], in experiment [8] and in experiment [9] were 78%, 89% and 16%, respectively.
On to `COc1ccc(COc2ccc(Cc3cnc(N)nc3N)cc2OC)cc1`, for which the residual activity in experiment [10] was determined as 120%; in experiment [11], 119%; in experiment [4], 82%.
For the compound `Cc1cc(C)c(/C=C2\C(=O)Nc3ccccc32)[nH]1`, the residual activity in experiment [1] came to 13%; in experiment [12], 55%; in [2] it was 29%; in experiment [5], 35%; in experiment [6] it was 19%; in [8], 101%.
On to `O=S(=O)(c1cccc2cnccc12)N1CCCNCC1`, for which the residual activity is 74% in experiment [1]; 52% in [6]; 53% in [13]; 17% in experiment [14]; 55% in experiment [9].
Turning to `CSc1nc(-c2ccc(F)cc2)c(-c2ccnc(NC(C)c3ccccc3)c2)[nH]1` (stereo not drawn), the residual activity in [1] was determined as 56%; in experiment [12], 88%; in [2], 59%; in [3] it was 80%; in [4], 56%; in experiment [5], 101%. Moreover, the residual activity came out at 60% in [6], 101% in [7], 101% in experiment [13] and 133% in [14].
Take `Cn1sc(=O)n(Cc2ccccc2)c1=O`: the residual activity in experiment [1] turned out to be 71%; in experiment [12] it was 83%; in experiment [2], 82%; in [3] it was 89%; in [4], 90%; in experiment [7], 81%. The residual activity in experiment [15] is 100%; in [16] it was 100%; in experiment [13] it was 91%; in experiment [14], 89%; in experiment [8], 85%; in experiment [9], 84%.
Turning to `Nc1ncnc2c1cnn2-c1ccccc1`, the residual activity in [12] was 96%; in [2], 90%; in experiment [4], 83%; in experiment [5] it was 99%; in experiment [6], 87%; in experiment [7], 100%. For the same compound, the values for the residual activity in experiment [16], in [17] and in experiment [9] were 101%, 87% and 73%, respectively.
Turning to `NC(=O)c1cccc(-c2cc(Nc3ccc(OC(F)(F)F)cc3)ncn2)c1`, the residual activity in experiment [12] is 99%; in [2], 93%; in experiment [4] it was 83%; in [6], 90%; in experiment [7], 90%.
Consider `O=C1Cc2c([nH]c3ccc([N+](=O)[O-])cc23)-c2ccccc2N1`, for which the residual activity in experiment [12] is 48%; in experiment [2] it was 40%; in [3] it was 18%; in experiment [4], 36%; in [5], 10%; in experiment [6] it was 9%. For the same compound, the residual activity in [7] was 106%; in experiment [15] it was 109%; in experiment [16], 112%; in experiment [18], 107%; in [19] it was 100%; in experiment [20], 45%. Further, the residual activity was determined as 45% in experiment [17] and 118% in [8].
Turning to `O=c1cc(N2CCNCC2)oc2c(-c3ccccc3)cccc12`, the residual activity amounted to 49% in [1]; 95% in experiment [12]; 75% in experiment [2]; 71% in experiment [4]; 91% in experiment [5]; 82% in [6]. Besides, the residual activity in experiment [7] was 90%; in experiment [18] it was 99%; in experiment [19], 88%; in experiment [13], 72%; in experiment [14], 83%; in [8] it was 85%. In addition, the residual activity in experiment [9] was 85%.
For the compound `COc1cc2nccc(Oc3ccc(NC(=O)Nc4cc(C)on4)c(Cl)c3)c2cc1OC`, the residual activity in [10] was found to be 105%; in [11], 57%; in experiment [4], 82%; in [18], 13%; in experiment [19] it was 2%; in experiment [13], 108%. In [14], the residual activity is 98%.
